The values that follow come from ChEMBL document CHEMBL3988442, “University of Dundee, Small-Polar-MMV Screening Library” (2021).

The whole screen tested about 48,000 compounds, of which about 13,000 (27%) showed an effect of 50% or more. This is one part of the list.

The test deals with Wolbachia pipientis. Briefly: Anti-Wolbachia Cell-Based Screen. Set-up: scale not given: in the data most compounds retested in dose-response had high values. The settings on record: 5 µM. Type of test: functional.
`CCNc1ncc(C(=O)NCCc2csc(CSC)n2)cn1`: the “Percent Effect” value came out at -1.673%.

In the case of `O=C(NC1CC2(CCN(CCO)CC2)Oc2ccccc21)c1csnn1` (configuration not stated), the “Percent Effect” value is -25.87%. The figure for `COc1ccccc1N1CCC(N2CCOCC(CO)C2)CC1` (configuration not stated) is 9.24%; for `COc1ncc(NS(=O)(=O)c2ccc(F)c(F)c2)c(OC)n1` it is -5.769%. Consider `CC(C)NC(=O)NCCn1nc(C(F)(F)F)n(C)c1=O`, for which the “Percent Effect” value is given as -4.799%. With `COCCN(CCOC)C(=O)NC1CCCCC1` the figure was -2.793%; with `CN1CCOC(C(=O)N(C)c2ccc3c(c2)CCO3)C1` (configuration not stated), -1.104%.

`CCc1nsc(NC2CCOC3(CCCC3)C2)n1` (configuration not stated): the “Percent Effect” value came to -3.423%.

Consider `Cc1ccc(NC(=O)N2CCOC(C)(c3cnn(C)c3)C2)c(C)c1` (configuration not stated), for which the “Percent Effect” value is 16.86%. With `Cc1ccc2nc(C3CCN(CCO)CC3)nn2c1` the figure was -22.16%; with `CC(=O)Cn1cc(C#N)c(=O)c2cc(Br)ccc21`, -39.25%; with `CN(C)C[C@H]1OC[C@@H]2CCN(S(=O)(=O)c3ccccc3)C[C@@H]21.O=C(O)C(F)(F)F`, -5.753%. With `N#Cc1ccc(C(=O)NS(=O)(=O)c2ccc(F)c(F)c2)cc1` the figure was 6.651%; with `CCS(=O)(=O)N1CCc2nc(N3CCCC3)nc(N(C)C)c2CC1`, 3.292%. With `CCn1cc(CN(C)S(=O)(=O)c2ccc(Cl)cc2)cn1` the figure was -0.8604%; with `CN1CCN([C@@H]2CCN(Cc3cccc(-n4cccn4)c3)C[C@H]2O)CC1`, -7.292%.

For `COCCN1CC[C@@H](O)[C@@H]1Cc1ccccc1.O=C(O)C(F)(F)F`, the “Percent Effect” value is 8.923%.

On to `Cc1cn2c(n1)CCC(NS(=O)(=O)c1sc(C)nc1C)C2` (configuration not stated), for which the “Percent Effect” value amounted to -17.67%. In the case of `COCCN(C)C[C@H]1C[C@H](CO)CN(C(=O)c2ccc(=O)n(C)c2)C1`, the “Percent Effect” value came out at 90.72%. With `O=C(N[C@]12CC1CN(C(=O)c1ccco1)C2)c1ccoc1` (some centres not stated) the figure was -22.61%; with `CN1CCC(N2CCN(C(C(=O)O)c3cccc4c3OCC4)CC2)CC1` (configuration not stated), -2.868%; with `Cc1ccccc1CC(C)(C)NC(=O)COc1cccc(C(N)=O)c1`, 8.164%. The figure for `Cc1nc2ncnn2c(C)c1CCC(=O)Nc1cccn(C)c1=O` is 1.385%; for `COCCNC(=O)[C@H]1CN(c2ncccn2)C[C@H]2OCC[C@@H]12` it is -34.97%. For `O=C(CN1CCN(c2ccnc3c(F)ccc(F)c23)CC1)N1CCCC1`, the “Percent Effect” value is listed as -6.623%. As to `CC(=O)N1[C@H](Cn2cncn2)C[C@@H]2CN(c3ccc(C)nn3)CC[C@@H]21`, the “Percent Effect” value is 0.7192%. As for `Cc1cc(C)n(CC2CN(c3ccc(C#N)cn3)CCO2)n1` (configuration not stated), the “Percent Effect” value came to 119.8%. The figure for `CCCC(C)CS(=O)(=O)NCCc1csc(N2CCCC2)n1` (configuration not stated) is 5.842%; for `CC(C)C1=NOC(c2nc(Cc3ccccc3)no2)C1` (configuration not stated) it is -12.61%; for `CCn1cnnc1CNC(=O)NCC(C(C)C)N1CCC(C)CC1` (configuration not stated) it is -9.877%.

For the compound `Cc1cc(N2CCC(NS(C)(=O)=O)CC2)nc(C(C)C)n1`, the “Percent Effect” value amounted to 66.62%. With `CNc1nc(N2CCN(CC=C(C)C)C(CCO)C2)nc2c1CCC2` (configuration not stated), the “Percent Effect” value is reported as -3.074%. Regarding `CN(CC(N)=O)C(=O)CCCn1ccc2cc(Cl)ccc21`, the “Percent Effect” value is -3.904%.

Turning to `Cl.OC1CCN(Cc2c(C3CCCNC3)[nH]c3ncccc23)CC1` (configuration not stated), the “Percent Effect” value is listed as -8.296%. The figure for `CCCc1cc(CNC2CCN(c3cc(C)nc(N)n3)CC2)on1` is 82.71%. With `CC(c1ncc(C(C)(C)C)o1)N1CCN(c2ccncc2)CC1` (configuration not stated) the figure was -9.491%; with `Cc1cc2nc(CO[C@H]3CN(C(=O)C4CC4)C[C@H]3F)[nH]c2cc1C`, 14.86%; with `CS(=O)(=O)NC1CCN(CCc2ccccc2)CC1`, -1.788%. With `Cc1nc(CNC(=O)NCc2cccnc2N(C)C)cs1` the figure was 95.24%. On to `Cn1cc(C(=O)N2CCCN(C3Cc4ccccc4C3)CC2)cn1`, for which the “Percent Effect” value is -3.221%. The figure for `CN(Cc1cc(C(C)(C)C)n[nH]1)Cc1c[nH]nc1-c1ccc(F)cc1` is -14.5%. On to `O=C(Nc1nncs1)c1ccc(O)nc1`, for which the “Percent Effect” value was determined as -7.078%. With `O=C(NCC(F)(F)F)C1CN(C(=O)c2cnccn2)C1` the figure was -11.97%; with `CNc1cc(C2CCCN2C(=O)c2ccc(=O)[nH]n2)ccn1.O=CO` (configuration not stated), 167.7%; with `CCCNC(=O)CNC(=O)CC1CCCc2cc(OC)ccc21` (configuration not stated), -20.04%.

In the case of `Cc1cc(C)nc(NC(=O)C(C)Oc2ccc3c(c2)OCO3)n1` (configuration not stated), the “Percent Effect” value is listed as 15.82%. `CN(C)S(=O)(=O)N1C[C@H]2CCC[C@@]2(COc2cccnc2)C1.O=C(O)C(F)(F)F`: the “Percent Effect” value stood at 5.762%. The figure for `Cl.Cl.O[C@@H]1C[C@@](CNCc2cccc(Cl)c2)(COc2cnccn2)C[C@@H]1O` is -20.67%. Turning to `CCc1cnc(N2CC[C@@H]3CN(C(=O)c4ccco4)CCO[C@@H]3C2)nc1`, the “Percent Effect” value was 10.92%. The figure for `CC(=O)c1cc(CN2C[C@@H](C(=O)O)[C@H](c3cccnc3)C2)cs1` is -13.15%; for `COCc1ccccc1CNc1cc(N2CCCC2CO)ncn1` (configuration not stated) it is 1.416%; for `CNC(=O)NC(=O)CN(CC(C)O)c1ccccc1` (configuration not stated) it is 1.255%. The figure for `COc1cccc2sc(N3CCN(C(=O)c4cc(C)on4)CC3)nc12` is 127.7%. `CC(C)CN1C(=O)C2(CCN(Cc3ccsc3)C2)c2ccccc21.O=C(O)C(F)(F)F` (configuration not stated): the “Percent Effect” value was 118.8%. Regarding `CCOCC1CN(C(=O)c2ccco2)Cc2cnn(C)c21` (configuration not stated), the “Percent Effect” value turned out to be 93.66%.

Take `CNC(=O)c1ccc(CNC(=O)c2ccc(Cl)cc2F)cc1`: the “Percent Effect” value is reported as 6.561%. With `Cn1cc(N2CCCC(Nc3ccc4c(c3)CCC(=O)N4)C2=O)cn1` (configuration not stated) the figure was -0.6283%; with `COCc1nc(C(=O)N2CCCC2c2ccccc2C)cs1` (configuration not stated), 8.95%. Regarding `COC(=O)C(C)NCc1ccc2[nH]c(C)c(C)c2c1` (configuration not stated), the “Percent Effect” value was -1.475%. As for `Cc1cc(N(C)C)nc(C2(C)CCCN2CC(N)=O)n1` (configuration not stated), the “Percent Effect” value is on record as 87.15%. With `OC1CCN(C2CCN(Cc3cnc(-c4cccs4)nc3)CC2)CC1` the figure was 3.199%. Turning to `Cc1ccccc1CN(CCO)Cc1ncc[nH]1`, the “Percent Effect” value was -0.936%. Turning to `CCN1CCN(C(=O)c2ccc3c(c2)NC(=O)CN3)[C@H]2CS(=O)(=O)C[C@H]21`, the “Percent Effect” value is 7.083%.

As for `COc1cccc(N2CCN(Cc3cccc(CCN)c3)CC2=O)c1`, the “Percent Effect” value worked out at 112.7%. `CCOc1ccccc1C(C(=O)O)N(C)Cc1cc(C)[nH]n1` (configuration not stated): the “Percent Effect” value was determined as 105.4%.

As to `Cc1cccnc1CN1CCC(c2nnc(Cn3cccn3)n2C)CC1`, the “Percent Effect” value is 7.8%. As to `CCCNC(=O)c1cc(Br)cc(S(=O)(=O)N2CCOCC2)c1F`, the “Percent Effect” value stood at -12.55%. As for `CC(NC(=O)CCC(=O)c1cccs1)c1nnc2n1CCC2` (configuration not stated), the “Percent Effect” value stood at 109.2%. With `NC(=O)C1CCN(C(=O)c2cccn2Cc2cccs2)C1` (configuration not stated) the figure was 92.97%; with `Cc1nc(-c2cccs2)ccc1C(=O)N1CCN(CCO)CC1`, -3.936%. The figure for `Cc1nc(-c2ccccc2C)n(CC(=O)NC2CCCC2)n1` is 83.22%; for `O=C1CO[C@@H]2CN(S(=O)(=O)c3ccc(F)cc3)C[C@H]2N1` it is 87.78%; for `N#Cc1cnc(NC2CCN(C(=O)C3CC3)CC2)c(Cl)c1` it is -2.67%.

On to `Cc1ccc(C(=O)NCc2ccnc(N3CCN(C)CC3)c2)cn1`, for which the “Percent Effect” value is on record as -19.75%. Turning to `CCOC(=O)NCCC(=O)NCc1ccc(Oc2ccc(F)cc2)nc1`, the “Percent Effect” value is -9.89%. On to `Cn1cnc2c1CCN(CC(O)c1ccc(S(C)(=O)=O)cc1)C2` (configuration not stated), for which the “Percent Effect” value is recorded as 1.592%.

Consider `Cc1ccc2c(c1)CN(C(=O)c1cnc(C)cn1)C(CN(C)C)CO2.Cl` (configuration not stated), for which the “Percent Effect” value was found to be 102.7%. The figure for `CCCS(=O)(=O)CC(=O)N1CCN(CC2CC2)c2ccccc21` is -17.3%; for `COCC(=O)N1CCC(c2nccnc2Oc2cccnc2C)CC1` it is 0.288%; for `O=C(c1ccc(=O)[nH]n1)N1CCc2ccccc21` it is 6.411%. The figure for `Cc1csc2ncc(-c3ccnc(N4CCCC[C@@H]4CO)n3)c(=O)n12` is 6.094%; for `O=C(c1cnc(-c2ncccn2)s1)N1CCCC(n2cccn2)C1` (configuration not stated) it is 84.63%; for `COCC(=O)N1CCC(c2nc3ccc(-c4ccccc4)cn3n2)CC1` it is 4.971%. `CNC(=O)N1C[C@H]2N(c3ncccn3)CCC[C@@]2(C(=O)NCC2CC2)C1`: the “Percent Effect” value was 110.5%.

Take `Cc1ccc(NC(=O)Nc2cnc(N3CCN(C)CC3)nc2)c(Cl)c1`: the “Percent Effect” value is -7.625%. With `CCN(CC(O)c1ccc(C)cc1)C(=O)NC(C)C` (configuration not stated) the figure was 91.44%; with `NC(=O)C1CCCN(Cc2c(-c3ccco3)[nH]c3ncccc23)C1` (configuration not stated), -7.112%.

As to `Cc1cn(CCn2ccnc2-c2sccc2C)nn1`, the “Percent Effect” value was -12.56%.

In the case of `O=C(CN1CCc2cncnc2C1)N1CCc2sccc2C1`, the “Percent Effect” value is reported as -26.01%.

In the case of `CC(=O)C(Cc1ccccc1)NC(=O)CSc1nncn1C` (configuration not stated), the “Percent Effect” value is recorded as 8.647%.

`CCc1nc(C2CCCN2C(=O)CCc2cscn2)no1` (configuration not stated): the “Percent Effect” value turned out to be 107.6%. With `CN1C[C@@H](O)[C@]2(CCN(C(=O)OCc3ccccc3)C2)S1(=O)=O` the figure was 96.78%; with `CCc1noc(C(C)N2CCCN(Cc3noc(C4CC4)n3)CC2)n1` (configuration not stated), 8.614%.

Turning to `Cc1cc2c(cc1CN1CCCCC1CCn1ccnc1C)OCO2` (configuration not stated), the “Percent Effect” value is given as 17.86%.

For the compound `O=C(Cn1nc(-c2ccc(F)cc2)oc1=O)Nc1ccccc1`, the “Percent Effect” value is on record as -16.04%. With `O=C(CC1CC1)N1CCC2(CCCN(CCOc3ccccc3)C2)C1.O=C(O)C(F)(F)F` (configuration not stated) the figure was 117.3%. The figure for `O=C(NCC(O)c1ccc(F)cc1F)c1cccc(F)c1` (configuration not stated) is -1.094%; for `O=C(NC(Cc1ccsc1)c1nccs1)C1CC1` (configuration not stated) it is 111.3%. For `COc1cccc(CCC(=O)N2CCCCC2Cn2cccn2)c1` (configuration not stated), the “Percent Effect” value is -6.08%. With `CN1CCC(N2CCOC[C@H]2c2nc(-c3ccncc3)c[nH]2)CC1` the figure was -3.647%; with `CCCc1nn(Cc2csc(C(C)C)n2)c(=O)o1`, -6.237%. The figure for `COc1cccc(CN(C)Cc2ccccc2C#N)c1OC` is -9.098%. The figure for `CCc1ncc2c(n1)CN(Cc1nc(-c3ccsc3)oc1C)CC2` is 1.537%; for `CCN(Cc1ccncc1)C(=O)c1cc(C)c(C)c(S(N)(=O)=O)c1` it is 3.273%; for `CCc1[nH]c2c(CNC(=O)C3CCN(C)C3)cc(C)cc2c1C` (configuration not stated) it is -4.959%.

For `Cc1ccc(SCC(=O)NS(=O)(=O)c2ccc3c(c2)OCCO3)cc1`, the “Percent Effect” value is reported as -12.07%.

In the case of `CN(C)C(=O)CNC(=O)c1ccc2ccc(N(C)CC3CC3)n2c1`, the “Percent Effect” value was 99.28%.
